Some compounds were tested as several samples or in several runs, with calls that do not always agree. Active and inactive are the calls of the source. The calls were made as follows: active = hit-call score of the fitted dose curve at least 0.9, where 1 is the maximum; inactive = score below 0.9.

This experiment in a line: APR_HepG2_MitoMass_72hr: Apredica 72-hour HepG2 Assay for Mitochondrial Mass (AID 2282924).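 Also: MitoTracker Red CMXRos stain intensity per cell imaged as mitochondrial mass.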 The following applies: high-content imaging, actives raise or lower the signal. In outline: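 HepG2, 72 hr cmpd, 10 conc 0.39–200 uM in dup, DMSO 0.5% v/v. MitoTracker Red CMXRos 250 nM 30 min pre-fix; formaldehyde 3.7% fix 30 min RT. HCS imaging, gain/loss fit vs DMSO.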
`CC(Oc1ccc(Cl)cc1Cl)C(=O)O` (configuration not stated): the molecule was called inactive. Same read-out and setting: the entry for `CN(C)C(=S)SSC(=S)N(C)C` is “inactive”. As to `CCON=C(CC)C1=C(O)CC(c2c(C)cc(C)cc2C)CC1=O` (configuration not stated), the outcome was inactive. On to `CS/C(C)=N/OC(=O)N(C)SN(C)C(=O)O/N=C(\C)SC`, for which the molecule was called inactive. Regarding `CCCCNC(=O)OCC#CI`, the half-maximal activity concentration (AC50) was 5.54 µM (active) and the outcome was inactive.

For the molecule `C=CCC1=C(C)[C@@H](OC(=O)[C@@H]2[C@@H](C=C(C)C)C2(C)C)CC1=O`, the molecule was classed as inactive.

As a reminder, the AC50 is the concentration at which the activity in the assay is half-maximal.

(Values after PubChem BioAssay (EPA / NIEHS).)
